Laboratory results reported in PubChem BioAssay (NCATS).
Results filed as inconclusive are left out. Entries that show only a call come without a potency. The source made the active and inactive calls. The call rests on the fitted dose curve; in most records, active means well fitted curve in the direction sought with a large enough effect; inconclusive means small, poorly fitted or top-dose-only effect, or another doubt; inactive means no such curve, though single readings can be large; an effect the other way counts as inactive or inconclusive. Where a SMILES comes first, the peptide text is derived from it. [ ]: non-standard residue; d: D form. ξ: configuration not given here. ξTyr(βOH) = NC(C(=O)O)C(O)c1ccc(O)cc1

What was measured:
[1] = P-glycoprotein substrates identified in KB-8-5-11 adenocarcinoma cell line, qHTS therapeutic library screen (AID 1346987); conditions: KB-8-5-11 (P-gp overexpressing) viability, CellTiter-Glo, 72 h; series mostly up to 44.5 µM; further: nearly all actives have a fitted effect of over 65% in size
Method in brief: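 Luminescence from CellTiter-Glo, read 5 min after addition, quantified survival of KB-8-5-11 (P-gp-overexpressing) cells exposed to compounds for 72 h. AC50 was derived from concentration-response curves.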

[2] = system: Zika virus NS2B-NS3 protease (unlinked complex); assay: Primary screen GU Rhodamine qHTS for Zika virus inhibitors: Unlinked NS2B-NS3 protease assay (AID 1347159); conditions: Recombinant ZIKV NS2B-NS3 protease, Rhodamine110 substrate fluorescence; series mostly up to 107 µM; further: nearly all actives have a fitted effect of over 60% in size; further: potency means the concentration at half of the fitted maximal effect
Method in brief: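 Unlinked NS2B/NS3, 25 nM; Rhod110 peptide, 1.5 microM; compounds, up to 114 microM. Reaction run 15 min at RT in 10 mM Tris-HCl pH 8.0, 0.01% Tween 20; kinetic fluorescence change fitted with a 4-parameter Hill model.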

[3] = system: Zika virus NS2B-NS3 protease (linked construct); assay: Primary screen NINDS Rhodamine qHTS for Zika virus inhibitors (AID 1347160); conditions: purified NS2B-NS3 protease, Rhodamine110 substrate fluorescence; series mostly up to 33.1 µM; further: nearly all actives have a fitted effect of over 55% in size; further: potency means the concentration at half of the fitted maximal effect
Method in brief: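 Single-chain NS2B-NS3 protease, 25 nM, pH 8.0; compounds preincubated 15 min. Activity: Rhodamine110 release from 1.5 microM substrate over 15 min, room temperature, data fitted to 4-parameter Hill.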

CCC1OC(=O)C(C)CC(C)C(=O)/C(C)=C/C(C)C(=O)/C=C/C1(C)O (stereo unspecified)
Potency [1]: inactive | Potency [2]: inactive | Potency [3]: inactive

O=C(O)[C@H]1Cc2ccccc2CN1
activity change, negative = cytotoxicity [1]: 6.15% [at 5.11 µM] (inactive) | activity change, negative = inhibition [2]: -0.45% [at 11.5 µM] (inactive) | activity change, negative = inhibition [3]: 20.2% [at 4.91 µM] (inactive)

C/C(=C/CO)CC[C@H]1[C@]2(C)C[C@H](O)CC(C)(C)[C@H]2CC[C@]1(C)O
Potency [1]: inactive | Potency [2]: inactive | Potency [3]: inactive

CC1(C)CC[C@]2(C(=O)O)CC[C@]3(C)C(=CCC4[C@@]5(C)C(=O)C[C@H](O)[C@@](C)(CO)C5CC[C@]43C)[C@@H]2C1 (stereo partly specified)
Potency [1]: inactive | Potency [2]: inactive | Potency [3]: inactive

C=C(C)C1CCC2(C(=O)OC3OC(COC4OC(CO)C(O)C(O)C4O)C(OC4OC(C)C(O)C(O)C4O)C(O)C3O)CCC3(C(=O)O)C(CCC4C5(C)CCC(=O)C(C)(C)C5CCC43C)C12 (stereo unspecified)
outcome [1]: inactive [at 9.29 µM] | Potency [2]: inactive | Potency [3]: inactive

CC(C)(O)c1ccc2c(c1)C(=O)C[C@H]1[C@](C)(C(=O)O)CCC[C@]21C
Potency [1]: inactive | Potency [2]: inactive | Potency [3]: inactive

CC1(C)CC[C@]2(C(=O)O[C@@H]3O[C@H](CO)[C@@H](O)[C@H](O)[C@H]3O)CC[C@]3(C)C(=CCC4[C@@]5(C)C[C@H](O)[C@H](O[C@@H]6OC[C@@H](O)[C@H](O)[C@H]6O)[C@@](C)(CO)C5CC[C@]43C)C2C1 (stereo partly specified)
outcome [1]: inactive [at 9.29 µM] | Potency [2]: inactive | Potency [3]: inactive

CN1CCCC1Cc1c[nH]c2ccc(CCS(=O)(=O)c3ccccc3)cc12 (stereo unspecified)
Potency [1]: inactive | Potency [2]: inactive | Potency [3]: inactive

C[C@@H]1O[C@@H](O[C@H]2[C@@H]3C=CO[C@@H](O[C@@H]4O[C@H](CO)[C@@H](O)[C@H](O)[C@H]4O)[C@@H]3[C@@]3(CO)O[C@@H]23)[C@H](O)[C@H](O)[C@H]1OC(=O)/C=C/c1ccc(O)cc1
Potency [1]: inactive | Potency [2]: inactive | Potency [3]: inactive

CC1CCC2(NC1)OC1C(O)C3C4CCC5CC(O[C@@H]6O[C@H](CO)[C@@H](O)[C@H](O)[C@H]6O[C@@H]6O[C@@H](C)[C@H](O)[C@@H](O)[C@H]6O)CCC5(C)C4CCC3(C)C1C2C (stereo partly specified)
Potency [1]: inactive | Potency [2]: inactive | Potency [3]: inactive

COc1ccccc1CN[C@H]1CCCN[C@H]1c1ccccc1
Potency [1]: inactive | Potency [2]: inactive | Potency [3]: inactive

COc1cccc2c1c(O)c(C(=O)N(C)c1ccc(C(F)(F)F)cc1)c(=O)n2C
Potency [1]: inactive | Potency [2]: inactive | Potency [3]: inactive

CC(C)C(NC(=O)c1ccc(O)cc1)C(=O)N1CCCC1C(=O)Nc1c(O)cccc1C(=O)O (stereo unspecified)
Potency [1]: inactive | Potency [2]: inactive | Potency [3]: inactive

C/C=C/C=C/C=C/C(=O)OC1C=C2C(O)OC(=O)[C@]2(O)[C@@]2(C)CCCC(C)(C)[C@H]12 (stereo partly specified)
Potency [1]: inactive | Potency [2]: 6.31 µM (active) | Potency [3]: 12.6 µM (active)

CC1(C)CC[C@]2(C(=O)O[C@@H]3O[C@H](CO)[C@@H](O)[C@H](O)[C@H]3O)CC[C@]3(C)C(=CCC4[C@@]5(C)C[C@H](O)[C@H](O[C@@H]6O[C@H](C(=O)O)[C@@H](O)[C@H](O)[C@H]6O)[C@@](C)(CO)C5CC[C@]43C)C2C1 (stereo partly specified)
activity change, negative = cytotoxicity [1]: -7.52% [at 9.29 µM] (inactive) | activity change, negative = inhibition [2]: 21.5% [at 19.1 µM] (inactive) | Potency [3]: inactive

C=C(C)[C@@H]1CC[C@]2(C(=O)O)CC[C@]3(C)[C@H](CCC4[C@@]5(C)CCC(=O)C(C)(C)C5C(O)C[C@]43C)C12 (stereo partly specified)
Potency [1]: inactive | Potency [2]: inactive | Potency [3]: inactive

COc1cc(C(C)=O)ccc1O[C@@H]1O[C@H](CO[C@@H]2OC[C@@H](O)[C@H](O)[C@H]2O)[C@@H](O)[C@H](O)[C@H]1O
Potency [1]: inactive | Potency [2]: inactive | Potency [3]: inactive

COc1ccc(-n2c(SCC#N)nc3sc4c(c3c2=O)CCCC4)cc1
Potency [1]: inactive | Potency [2]: inactive | Potency [3]: inactive

C=C1CCC2[C@](C)(CO)CCC[C@@]2(C)[C@@H]1CCC1=CCOC1=O (stereo partly specified)
Potency [1]: inactive | Potency [2]: inactive | Potency [3]: inactive

CC(=O)O[C@@H]1C(=O)C(C)=C(CCC(C)CC(=O)O)[C@@]2(C)CCCC(C)(C)C12 (stereo partly specified)
Potency [1]: inactive | Potency [2]: inactive | Potency [3]: inactive

CCNC(=O)C1CC(F)(c2ccc(CN3CCCC3)c(F)c2)C1 (stereo unspecified)
Potency [1]: inactive | Potency [2]: inactive | Potency [3]: inactive

O=C(C1OC1/C=C/c1ccc2c(c1)OCO2)N1CCCCC1 (stereo unspecified)
Potency [1]: inactive | Potency [2]: inactive | Potency [3]: inactive

C/C=C(/C)C(=O)OC1C2OC2C2(CO2)C2C3OC(=O)C(C)C3CCC12C (stereo unspecified)
Potency [1]: inactive | Potency [2]: inactive | Potency [3]: inactive

Oc1ccc2c(-c3c(-c4ccccn4)nn4c3CCC4)ccnc2c1
Potency [1]: inactive | Potency [2]: inactive | Potency [3]: inactive

CC1C(=O)OCC2=CC[N+]3([O-])CCC(OC(=O)C(C)(O)C1(C)O)C23 (stereo unspecified)
Potency [1]: inactive | Potency [2]: inactive | Potency [3]: inactive

C=C1C[C@]23C[C@H]1CC[C@H]2[C@]1(C)CC[C@H](O)[C@@](C)(C(=O)O)[C@H]1[C@@H]3C(=O)O
Potency [1]: inactive | Potency [2]: inactive | Potency [3]: inactive

CCN=C1N[C@@H]2[C@@H](O)[C@H](O)[C@@H](CO)O[C@@H]2S1
Potency [1]: inactive | Potency [2]: inactive | Potency [3]: inactive

CC(C)C1NC(=O)CNC(=O)C2CCCN2C(=O)C(Cc2c[nH]c3ccccc23)NC(=O)CNC(=O)C(C(O)c2ccc(O)cc2)NC(=O)CNC1=O (stereo unspecified) (cyclo(G[ξTyr(βOH)]GWPGV); configuration not given here)
Potency [1]: inactive | Potency [2]: inactive | Potency [3]: inactive

COc1c(O)cc2c(c1O)C(=O)O[C@H](C)[C@H]2O
Potency [1]: inactive | Potency [2]: inactive | Potency [3]: inactive

Cc1cc(-c2nncc3c(C(C)(C)C)c(OCc4ncnn4C)nn23)no1
Potency [1]: inactive | Potency [2]: inactive | Potency [3]: inactive

CCCO[C@@H]1O[C@H](CO)[C@@H](O)[C@H](O)[C@H]1O[C@@H]1OC[C@@H](O)[C@H](O)[C@H]1O
Potency [1]: inactive | Potency [2]: inactive | Potency [3]: inactive

O=C(/C=C/c1ccc(O)cc1)OCC1OC(O)C(OC2OC(CO)C(O)C(O)C2O)C(O)C1O (stereo unspecified)
Potency [1]: inactive | Potency [2]: inactive | Potency [3]: inactive

CC1=C2CC(=O)C(C)CC/C=C(\C)CC2(O)OC1=O (stereo unspecified)
Potency [1]: inactive | Potency [2]: inactive | Potency [3]: inactive

C/C=C1/[C@H](O[C@@H]2O[C@H](CO)[C@@H](O)[C@H](O)[C@H]2O)OC=C(C(=O)OC)[C@H]1CC(=O)OCCc1ccc(O)c(O)c1
Potency [1]: inactive | Potency [2]: inactive | Potency [3]: inactive

C[C@@H]1O[C@@H](OC2C(CO)OC(OCC3OC(OC(=O)[C@]45CCC(C)(C)CC4C4=CCC6[C@@]7(C)CC[C@@H](O)[C@](C)(C(=O)O)C7CC[C@@]6(C)[C@]4(C)CC5)C(O)C(O)C3O)C(O)C2O)[C@H](O)[C@H](O)[C@H]1O (stereo partly specified)
activity change, negative = cytotoxicity [1]: 5.62% [at 9.29 µM] (inactive) | Potency [2]: inactive | Potency [3]: inactive

CC(=O)OC[C@]12[C@H](OC(C)=O)[C@H](OC(=O)c3ccccc3)[C@@H]3[C@@H](OC(C)=O)[C@]1(OC3(C)C)[C@H](C)C[C@H](OC(=O)c1ccccc1)[C@@H]2OC(=O)c1ccccc1
Potency [1]: inactive | Potency [2]: inactive | Potency [3]: inactive

CC(O)CCc1ccc(O[C@@H]2O[C@H](CO)[C@@H](O)[C@H](O)[C@H]2O)cc1 (stereo partly specified)
Potency [1]: inactive | Potency [2]: inactive | Potency [3]: inactive

COc1ccc(C(=O)NCc2cc(C(C)C)no2)cc1OC1CCN(C)CC1
Potency [1]: inactive | Potency [2]: inactive | Potency [3]: inactive

C=C1CC[C@@H]2[C@@](C)(CO[C@@H]3O[C@H](CO)[C@@H](O)[C@H](O)[C@H]3O)[C@H](O)CC[C@@]2(C)[C@@H]1CC/C(C)=C/CO[C@@H]1O[C@H](CO)[C@@H](O)[C@H](O)[C@H]1O
Potency [1]: inactive | Potency [2]: inactive | Potency [3]: inactive

CNc1nc(Cc2ccccc2)nc2c1CCNC[C@@H]2C
Potency [1]: inactive | Potency [2]: inactive | Potency [3]: inactive

CC1(C)CC[C@]2(C(=O)OC3OC(CO)C(O)C(O)C3O)CC[C@]3(C)C(=CCC4[C@@]5(C)C[C@@H](O)[C@H](OC6OC(C(=O)O)C(O)C(O)C6O)C(C)(C)C5CC[C@]43C)[C@@H]2C1 (stereo partly specified)
activity change, negative = cytotoxicity [1]: 8.55% [at 9.29 µM] (inactive) | Potency [2]: inactive | Potency [3]: inactive

CCC(C)C1NC(=O)C2C(C)CCN2C(=O)C(CC(O)CO)OC(=O)CCNC(=O)C(C)N(C)C(=O)C(C(C)C)N(C)C1=O (stereo unspecified)
Potency [1]: inactive | Potency [2]: inactive | Potency [3]: inactive

CNc1nc(C)nc(N[C@H]2CCC[C@@H](C(=O)NCc3ccc(C#N)cc3C(F)(F)F)C2)n1
Potency [1]: inactive | Potency [2]: inactive | Potency [3]: inactive

CN1CCc2cc(Cl)c(O)cc2[C@@H](c2cccc3c2OCC3)C1
Potency [1]: inactive | Potency [2]: inactive | Potency [3]: inactive

C/C=C(/C)C(=O)O[C@H]1C[C@]2(C)O[C@@H]2[C@@H](OC(C)=O)[C@@]2(C)CC[C@@](O)(C(C)C)[C@H]12
Potency [1]: inactive | Potency [2]: inactive | Potency [3]: inactive

COc1ccc(CCC(=O)O)c(O[C@@H]2O[C@H](CO)[C@@H](O)[C@H](O)[C@H]2O)c1
Potency [1]: inactive | Potency [2]: inactive | Potency [3]: inactive

C[C@H]1/C=C/C=C/C=C/C=C/C=C/[C@@H](O)[C@H](C(=O)O)[C@H](O)C[C@H](O)CCC[C@H](O)C[C@H](O)C[C@H](O)[C@@H](C)C(=O)O[C@@H]1C
Potency [1]: inactive | Potency [2]: inactive | Potency [3]: inactive

COC(=O)/C=C/c1ccc(O[C@@H]2O[C@H](CO)[C@@H](O)[C@H](O)[C@H]2O)cc1
Potency [1]: inactive | Potency [2]: inactive | Potency [3]: inactive

CC(C)C(O)(CO)CCO[C@@H]1O[C@H](CO[C@H]2OC[C@](O)(CO)[C@H]2O)[C@@H](O)[C@H](O)[C@H]1O (stereo partly specified)
Potency [1]: inactive | Potency [2]: inactive | Potency [3]: inactive

C/C=C(\C)C(=O)OC1CC2C(CC=C3CC(OC4CC(OC)C(OC5CC(OC)C(OC6CC(OC)C(OC7CC(OC)C(OC8CC(OC)C(OC9OC(CO)C(O)C(O)C9O)C(C)O8)C(C)O7)C(C)O6)C(C)O5)C(C)O4)CCC32C)C2(O)CCC(C(C)=O)C12C (stereo unspecified)
outcome [1]: inactive [at 9.29 µM] | activity change, negative = inhibition [2]: 20.8% [at 19.1 µM] (inactive) | Potency [3]: inactive

CC(C)(O)C1CCC2(C)CCCC(C)(O)C2C1 (stereo unspecified)
Potency [1]: inactive | Potency [2]: inactive | Potency [3]: inactive

Cc1ccc(Nc2nnc(-c3ccc([N+](=O)[O-])cc3)o2)cc1Cl
Potency [1]: inactive | Potency [2]: inactive | Potency [3]: inactive
